# In PubChem BioAssay AID2508 (National Center for Advancing Translational Sciences (NCATS), 2010):
# Inconclusive results are not listed. Active and inactive are the calls of the source. Calls come from the whole dose curve; as a rule, active = well fitted inhibition curve with a large enough effect; inconclusive = small, poorly fitted or top-dose-only effect, or effect the other way; inactive = no such curve, though single readings can be large or run the other way.
# Test: Confirmatory Assay for General miRNAs Modulators and/or Inhibitors/Activators of miR-21
# Settings: HeLa miR-21 FLuc reporter, luminescence, 48 h; series mostly up to 38.3 µM
# Excerpt: MLSCN Grant: 1 R21 NS059478-01 Assay Provider: Qihong Huang, The Wistar Institute NCGC Assay Overview: MicroRNAs (miRNAs) are endogenously encoded small (~20-25 nucleotides), nonprotein-coding RNAs that are involved in post-transcriptional repression of target messenger RNAs (mRNAs) (Le and Hannon, 2004). Estimated to be involved in the regulation of 30% of all protein-coding mRNAs (Filipowicz et al., 2008), miRNAs play a significant role in many biological processes including cellular differentiation and tissue development (Ghildiyal and Zamore, 2009).
# NCGC Assay Protocol Summary: Reagents: HeLa cells stably expressing firefly luciferase (FLuc) under the control of a CMV promoter (upstream) and a miR-21 binding sequence directly downstream of the gene. These cells endogenously express miR-21. Control compounds used were compound C3 (provided by collaborator), N6-phenyladenosine (MP Biomedicals, 0215379625), and DMSO. Assay Summary: 6uL of HeLa miR-21-FLuc cells in assay buffer (DMEM, Invitrogen #21063-029; 10% FBS, HyClone #SH30071.03) were dispensed at 2000cells/well (3.3 x 10^5 cells/mL) into Greiner solid-white TC-treated 1536-well plates using a Multidrop Combi (Thermo Fisher Scientific). Plates were incubated for one hour at 37 degree Celsius, 95% humidity, 5% CO2. These assay plates were then treated with 23nL of compound or DMSO using a Kalypsys pin tool, which allows for delivery of a 24-point titration of each compound to the assay plate, with a final compound concentration ranging from approximately 40uM to 5pM. Assay plates were then incubated for 48 hours. After incubation, plates were allowed to come to RT for one hour prior to delivery of 3uL of 3X luciferase detection reagent. After a 15 minute incubation to allow for cell lysis, luciferase activity was measured using a ViewLux CCD imager (PerkinElmer), with an average exposure time of 2-12 seconds. Keywords: NIH Roadmap, MLPCN, MLSMR, qHTS, miR-21, microRNA, firefly luciferase, FLuc.
row,SMILES,Potency
1,Cc1ccc(-c2nsc(SCC(=O)Nc3ccc4c(c3)OCO4)n2)cc1,17.9 µM (active)
2,c1ccc(C2=Nn3c(nnc3-c3cc(-c4ccccc4)n[nH]3)SC2)cc1,inactive
3,COc1cccc(-n2nnc(-c3nc(-c4cccs4)no3)c2N)c1,0.895 µM (active)
4,COc1ccc(C(=O)Nc2nnc(C(C)C)s2)cc1OC,17.9 µM (active)
5,Cc1ccc(-c2nc(NCc3ccco3)n(S(C)(=O)=O)n2)cc1,7.98 µM (active)
6,Nc1c(-c2nc(-c3cccs3)no2)nnn1-c1cccc(F)c1,0.318 µM (active)
7,CN(C(=O)CSc1nnc(-c2ccccc2F)o1)C1CCCCC1,14.2 µM (active)
8,Clc1ccc(-n2ncc3c(NCc4ccccn4)ncnc32)cc1,4.49 µM (active)
9,CC(C)(C)C1CCc2nc(NC(=O)Cc3cn4ccsc4n3)sc2C1 (configuration not stated),11.3 µM (active)
10,Cc1ccc(CNc2nc(-c3ccco3)nn2S(C)(=O)=O)cc1,4 µM (active)
11,COc1ccc(OCC(=O)Nc2ccc(-c3nc4cc(Cl)ccc4o3)cc2)cc1,0.503 µM (active)
12,Cc1c(-c2nsc(NC(=O)c3cccs3)n2)nnn1-c1ccc(Cl)cc1,14.2 µM (active)
13,Cn1c(=O)[nH]c2cc(-c3noc(-c4ccc(F)cc4)n3)ccc21,10 µM (active)
14,CC1=C(c2ccc(C)c(C)c2)S(=O)(=O)N=C1N1CCC(C(=O)NCCc2ccc(Cl)cc2)CC1,inactive
15,CN(C)c1ccc(CNc2nc(-c3ccco3)nn2S(C)(=O)=O)cc1,6.34 µM (active)
16,Cc1c(-c2nsc(NC(=O)c3cccs3)n2)nnn1-c1ccc(F)cc1,0.565 µM (active)

row,SMILES,Potency
1,O=C(CSc1nnc(-c2ccc(C(F)(F)F)cn2)o1)Nc1cccc(Cl)c1,2.25 µM (active)
2,CS(=O)(=O)n1nc(-c2ccc(Cl)cc2)nc1SCc1ccccc1,5.04 µM (active)
3,CC(=O)c1cnc2nc(SCc3ccccc3)nn2c1C,6.34 µM (active)
4,Cc1ccc(CNc2nc3nc(C)c(Cl)c(C)n3n2)cc1,4 µM (active)
5,CC(=O)Nc1nc2c(C)cc(NC(=O)C3CCCCC3)cc2s1,1.79 µM (active)
6,Nc1c(-c2nc(-c3ccncc3)no2)nnn1CC(=O)Nc1ccccc1,inactive
7,Cc1nnc(SCc2nc(N)nc(Nc3ccccc3)n2)s1,22.5 µM (active)
8,Cc1ccccc1OCCn1cnc2c(N)ncnc21,inactive
9,COc1ccccc1C(=O)n1nc(-c2ccco2)nc1NCc1ccc(Cl)cc1,12.6 µM (active)
10,O=C(CSc1nnc(-c2ccc(Cl)cc2)o1)Nc1ccc(F)cc1,1.79 µM (active)
11,O=C(Nc1nnc(S(=O)(=O)N2CCCC2)s1)c1ccc(F)cc1,inactive
12,COc1ccc(-n2nnc(-c3nc(-c4cccs4)no3)c2N)cc1OC,inactive
13,CC(C)C(=O)Nc1nc2c(s1)CC(C(C)(C)C)CC2 (configuration not stated),2.83 µM (active)
14,Cc1ccc(SCC(=O)Nc2ccc3oc(-c4ccc(F)cc4)nc3c2)cc1,15.9 µM (active)
15,Cc1cc(C)c2c(N)c(C(=O)Nc3ccccc3F)sc2n1,1.42 µM (active)
16,O=S(=O)(c1ccc(F)cc1)n1ccc(-c2cnc(-c3ccccc3)s2)n1,5.65 µM (active)
